Results as given in PubChem BioAssay (NCATS).
Records with an inconclusive call do not appear. The source made the active and inactive calls. Unless noted, calls come from the whole dose curve; as a rule, active = well fitted curve in the direction sought with a large enough effect; inconclusive = small, poorly fitted or top-dose-only effect, or another doubt; inactive = no such curve, though single readings can be large; an effect the other way counts as inactive or inconclusive.

Columns and labels:
[1] = target: Cytochrome P450 1A2 (Homo sapiens) (UniProt P05177); assay: p450-cyp1a2 (AID 410; calls by dose curve; note: potency is the fitted concentration of half-maximal effect); conditions: recombinant CYP1A2, luciferin-ME demethylation, luminescence; series mostly up to 57 µM
Chain of Cytochrome P450 1A2 (Homo sapiens) (P05177 whole entry, looked up): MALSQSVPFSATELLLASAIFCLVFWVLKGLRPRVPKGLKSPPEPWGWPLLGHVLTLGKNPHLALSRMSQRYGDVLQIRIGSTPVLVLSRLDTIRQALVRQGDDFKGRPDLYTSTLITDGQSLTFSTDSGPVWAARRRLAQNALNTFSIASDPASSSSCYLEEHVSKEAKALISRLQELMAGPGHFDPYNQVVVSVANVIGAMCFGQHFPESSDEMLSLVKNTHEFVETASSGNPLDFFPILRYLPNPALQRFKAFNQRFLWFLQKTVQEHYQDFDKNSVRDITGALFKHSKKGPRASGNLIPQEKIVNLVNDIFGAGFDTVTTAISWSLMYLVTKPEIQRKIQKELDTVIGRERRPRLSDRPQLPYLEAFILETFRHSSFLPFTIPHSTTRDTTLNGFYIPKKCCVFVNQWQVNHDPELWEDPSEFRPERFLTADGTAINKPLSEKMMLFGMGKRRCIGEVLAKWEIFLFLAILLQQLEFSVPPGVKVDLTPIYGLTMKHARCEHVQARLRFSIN
How it was run: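 Luminescent demethylation readout: Luciferin-ME (100uM, equal to Km) turned over by 20nM CYP1A2 for 60 min at room temperature after NADPH regeneration addition, following 10 min compound preincubation. Normalization used 57 uM furafylline as full inhibition.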

[2] = Stat Signaling Pathway (AID 446; active = well fitted curve in either direction with a large enough effect, not every such curve was filed as active;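 note: ME-180 cervical cancer cells given 40 pM IL-6 alongside compound; SIE-controlled beta-lactamase reporter measured as 460/530 nm FRET emission ratio; % is set by controls: 0 for no effect and ±100 for the full control effect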); conditions: ME-180 SIE beta-lactamase reporter, IL-6 stimulated, 5 h; at 7.69 µM (top of the series) unless noted
How it was run: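 Emission at 460 and 530 nm (excitation 405 nm) reports SIE-controlled beta-lactamase in ME-180 cells. Cells received compound with 40 pM IL-6 for 5 hrs at 37 C; data scaled between 300 pM IL-6 and 125 nM JAK-inhibitor controls.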

[3] = target: Glucocorticoid receptor (Homo sapiens) (UniProt P04150); assay: GR-GFP Redistribution (AID 450;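 active = compounds whose dose series gives a full or clear partial fitted curve of increased nuclear translocation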; note: potency is the fitted concentration of half-maximal effect); conditions: U2OS GR-GFP nuclear translocation, laser cytometry, 2 h
Chain of Glucocorticoid receptor (Homo sapiens) (P04150 whole entry, looked up, the tested form may be a part): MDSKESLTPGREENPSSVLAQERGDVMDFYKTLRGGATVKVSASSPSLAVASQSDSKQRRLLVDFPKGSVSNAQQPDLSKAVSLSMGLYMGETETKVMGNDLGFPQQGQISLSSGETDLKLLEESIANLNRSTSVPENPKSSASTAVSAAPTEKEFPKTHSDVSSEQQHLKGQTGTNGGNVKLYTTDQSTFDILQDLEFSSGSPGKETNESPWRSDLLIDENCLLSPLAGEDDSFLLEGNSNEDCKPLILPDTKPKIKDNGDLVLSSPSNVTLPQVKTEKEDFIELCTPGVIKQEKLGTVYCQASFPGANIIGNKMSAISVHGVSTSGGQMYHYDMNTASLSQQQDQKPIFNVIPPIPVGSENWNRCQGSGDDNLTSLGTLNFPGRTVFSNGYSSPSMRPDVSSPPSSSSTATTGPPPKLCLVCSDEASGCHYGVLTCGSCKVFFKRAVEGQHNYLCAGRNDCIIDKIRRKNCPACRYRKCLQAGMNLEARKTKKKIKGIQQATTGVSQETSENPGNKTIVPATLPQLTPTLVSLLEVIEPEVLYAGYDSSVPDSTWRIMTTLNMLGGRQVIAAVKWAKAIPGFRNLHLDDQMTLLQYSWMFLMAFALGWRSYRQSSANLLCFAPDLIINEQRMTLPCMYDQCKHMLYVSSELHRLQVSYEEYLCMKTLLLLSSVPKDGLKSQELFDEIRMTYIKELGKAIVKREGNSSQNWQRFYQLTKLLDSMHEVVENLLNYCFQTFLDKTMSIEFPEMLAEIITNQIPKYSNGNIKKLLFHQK

[4] = target: Glucocorticoid receptor (Homo sapiens) (UniProt P04150); assay: GR-EFC Redistribution (AID 451; calls by dose curve; note: potency is the fitted concentration of half-maximal effect); conditions: CHO-K1 GR-EFC translocation, beta-gal luminescence, 2 h
How it was run: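 CHO-K1 cells expressing nuclear EA and GR-ED fragments of b-gal; compounds titrated up to 46 uM final, 2 h at 37 C. GR nuclear translocation read as complemented b-gal luminescence after 1 h RT detection.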

[5] = target: Mitogen-activated protein kinase 10 (Mus musculus) (UniProt Q61831); assay: JNK3 AlphaScreen Assay (AID 530; active = well fitted curve in either direction with a large enough effect, not every such curve was filed as active;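 note: kinase came from lysate of stimulated human HepG2 cells; signal reports phosphorylation of biotinylated GST-cJun 1-79 at Ser73 with 10 µM ATP; % is set by controls: 0 for no effect and ±100 for the full control effect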); conditions: JNK3 lysate, c-Jun phosphorylation; series mostly up to 57.1 µM
How it was run: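 Activity was read by AlphaScreen after JNK3-containing HepG2 lysate (cytokine pre-activated) phosphorylated biotinylated GST-cJun with 10 uM ATP at room temperature. Phospho-Ser73 cJun antibody with Protein-A acceptor beads provided detection.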

[6] = target: Cytochrome P450 3A4 (Homo sapiens) (UniProt P08684); assay: qHTS Assay for Activators of Cytochrome P450 3A4 (AID 885); conditions: recombinant CYP3A4, Luciferin-PPXE luminescence, 60 min; series mostly up to 57.1 µM; note: nearly all actives have a fitted effect of over 65% in size
Chain of Cytochrome P450 3A4 (Homo sapiens) (P08684 whole entry, looked up): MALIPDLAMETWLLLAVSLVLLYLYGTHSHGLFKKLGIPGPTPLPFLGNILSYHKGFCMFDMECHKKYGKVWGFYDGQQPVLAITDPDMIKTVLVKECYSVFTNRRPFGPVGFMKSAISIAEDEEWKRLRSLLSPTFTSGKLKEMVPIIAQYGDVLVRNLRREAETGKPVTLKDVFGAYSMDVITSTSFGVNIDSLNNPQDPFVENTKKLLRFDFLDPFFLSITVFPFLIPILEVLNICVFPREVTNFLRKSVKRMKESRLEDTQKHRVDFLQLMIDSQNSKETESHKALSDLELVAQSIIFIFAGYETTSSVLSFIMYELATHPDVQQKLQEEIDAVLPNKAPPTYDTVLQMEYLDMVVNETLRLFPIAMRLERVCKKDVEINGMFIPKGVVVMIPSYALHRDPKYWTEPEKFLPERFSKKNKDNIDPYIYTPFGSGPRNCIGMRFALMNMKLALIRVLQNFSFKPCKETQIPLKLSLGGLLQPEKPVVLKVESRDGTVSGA
How it was run: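 Activators are scored by enhanced luminescence from CYP3A4 conversion of luciferin-PPXE (25uM, equal to KM) to luciferin, after 60 min at RT with an NADPH-regenerating system.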

[7] = qHTS Assay for Lipid Storage Modulators (AID 1519; calls by dose curve); conditions: Drosophila S3 cells, BODIPY lipid droplet/cell ratio, laser cytometry, cells loaded with oleic acid; for activity change, negative = inhibition: at 57.5 µM (top of the series)
How it was run: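 Cells seeded at 5,000 per well were treated with compounds over a concentration series and loaded with oleic acid (400 uM, as added). Lipid droplet fluorescence (488 nm excitation, 500-530 nm channel) was read by laser-scanning cytometry and normalized to 20 uM Triacsin C.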

[8] = Primary qHTS for small molecule stabilizers of the endoplasmic reticulum resident proteome: Secreted ER Calcium Modulated Protein (SERCaMP) assay (AID 1508630); conditions: SH-SY5Y GLuc-SERCaMP (Gaussia luciferase released on ER calcium loss) secretion, thapsigargin, luminescence; series mostly up to 38.4 µM; note: % is set by controls: 0 for no effect and ±100 for the full control effect
How it was run: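 The SH-SY5Y reporter protocol was run at 3 concentrations up to 38.3 uM (primary) or 11 concentrations (follow-up): 16 h compound, 100 nM thapsigargin for 4 h, then extracellular luciferase luminescence.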

[9] = target: Lysosomal acid glucosylceramidase (Homo sapiens) (UniProt P04062); assay: Glucocerebrosidase-p2 (AID 348; in the data active = potency below about 10 µM; note: potency is the fitted concentration of half-maximal effect); conditions: purified GBA, blue fluorogenic substrate, 40 min
Chain of Lysosomal acid glucosylceramidase (Homo sapiens) (P04062 whole entry, looked up): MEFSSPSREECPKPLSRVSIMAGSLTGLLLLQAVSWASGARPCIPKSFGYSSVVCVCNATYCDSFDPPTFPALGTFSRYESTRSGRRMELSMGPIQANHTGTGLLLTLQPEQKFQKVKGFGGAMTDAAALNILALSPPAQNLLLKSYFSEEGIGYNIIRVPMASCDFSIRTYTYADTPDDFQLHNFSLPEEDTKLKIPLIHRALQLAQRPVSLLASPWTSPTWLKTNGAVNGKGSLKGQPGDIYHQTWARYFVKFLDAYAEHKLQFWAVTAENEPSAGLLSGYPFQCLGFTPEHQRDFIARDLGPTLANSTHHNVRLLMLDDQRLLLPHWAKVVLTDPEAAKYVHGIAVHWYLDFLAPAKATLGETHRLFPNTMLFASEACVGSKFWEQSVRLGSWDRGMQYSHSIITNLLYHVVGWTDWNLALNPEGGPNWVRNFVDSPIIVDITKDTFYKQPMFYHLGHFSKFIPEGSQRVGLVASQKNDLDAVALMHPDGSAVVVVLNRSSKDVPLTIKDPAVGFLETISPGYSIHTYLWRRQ
How it was run: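 Normal human glucocerebrosidase (0.2 nM) with blue fluorogenic substrate (80 uM final) in citrate/phosphate pH 5.9 with 10mM sodium taurocholate, 0.01% tween-20; 40 min RT, NaOH/glycine stop; fluorescence Ex 365/Em 440; AC50 from a titration from 0.6 nM upwards.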

[10] = AP1 Signaling Pathway (AID 357; active = well fitted curve in either direction with a large enough effect, not every such curve was filed as active; note: % is set by controls: 0 for no effect and ±100 for the full control effect); conditions: ME-180 (cervical carcinoma) AP-1-bla reporter, EGF-induced, beta-lactamase ratio, 5 h; at 7.69 µM (top of the series) unless noted
How it was run: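 Modulation of EGF-driven AP-1 transcription was assessed with a beta-lactamase reporter in ME-180 cells. Compound and EC50 EGF were co-incubated 5 hours at 37 °C before 2.5-hour CCF4 loading at room temperature and dual-emission reading.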

[11] = NFAT Signaling Pathway (AID 444; active = well fitted curve in either direction with a large enough effect, not every such curve was filed as active); conditions: Jurkat NFAT-bla M1, carbachol, beta-lactamase ratio, 5 h; at 7.69 µM (top of the series) unless noted
How it was run: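 Jurkat cells with NFAT-driven β-lactamase reporter and co-expressed M1 receptor, stimulated with carbachol (final 1 uM, ~EC50), compound titration, 5 h at 37 °C. CCF4 loaded 1 h at RT; 460/530 nm ratio gave %activity and AC50.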

[12] = target: 3',5'-cyclic-AMP phosphodiesterase 4B (Homo sapiens) (UniProt Q07343); assay: qHTS Assay for Inhibitors of PDE-IV (AID 607; active = well fitted activation curve with a large enough effect in the main read-out, with a control signal flat, not every such curve was filed as active; note: % of control where 0% means no effect); conditions: HEK293 ACTOne CNG channel cells, membrane potential fluorescence; series mostly up to 22.9 µM
Chain of 3',5'-cyclic-AMP phosphodiesterase 4B (Homo sapiens) (Q07343 whole entry, looked up): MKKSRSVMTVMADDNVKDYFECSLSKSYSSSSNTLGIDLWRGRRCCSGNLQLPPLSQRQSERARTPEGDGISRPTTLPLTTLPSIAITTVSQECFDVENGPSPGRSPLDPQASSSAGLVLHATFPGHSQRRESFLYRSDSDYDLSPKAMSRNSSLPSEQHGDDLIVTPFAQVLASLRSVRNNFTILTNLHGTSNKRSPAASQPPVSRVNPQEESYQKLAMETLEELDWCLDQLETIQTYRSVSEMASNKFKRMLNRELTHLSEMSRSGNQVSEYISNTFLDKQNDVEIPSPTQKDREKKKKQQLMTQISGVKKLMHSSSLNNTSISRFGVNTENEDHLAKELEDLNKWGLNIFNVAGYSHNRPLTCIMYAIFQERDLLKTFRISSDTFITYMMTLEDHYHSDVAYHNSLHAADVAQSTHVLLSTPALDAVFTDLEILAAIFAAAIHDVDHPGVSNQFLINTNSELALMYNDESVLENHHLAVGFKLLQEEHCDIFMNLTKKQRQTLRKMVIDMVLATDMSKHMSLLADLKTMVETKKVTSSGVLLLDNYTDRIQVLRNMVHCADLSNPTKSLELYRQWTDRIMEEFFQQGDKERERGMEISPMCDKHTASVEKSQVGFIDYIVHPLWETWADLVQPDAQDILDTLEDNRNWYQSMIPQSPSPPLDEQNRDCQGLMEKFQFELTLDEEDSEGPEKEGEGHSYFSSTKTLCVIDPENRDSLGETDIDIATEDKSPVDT
How it was run: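 The readout is membrane depolarisation from a cAMP-sensing CNG channel, detected with a potential dye at ex 535/em 590. Cells were HEK293-derived (endogenous PDE-IV) at 1000 cells/well, titrated up to 22.9 uM final.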

[13] = target: Rap guanine nucleotide exchange factor 3 (Homo sapiens) (UniProt O95398); assay: Confirmatory qHTS for antagonist of cAMP-regulated guanine nucleotide exchange factor 3 (EPAC1) (AID 1645880); conditions: EPAC1 Rap1B-BODIPY-GDP exchange, fluorescence; series mostly up to 115 µM;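 note: plate controls were DMSO only for no effect and full effect of the ATA control for full effect; nearly all actives have a fitted effect of over 55% in size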
Chain of Rap guanine nucleotide exchange factor 3 (Homo sapiens) (O95398 whole entry, looked up): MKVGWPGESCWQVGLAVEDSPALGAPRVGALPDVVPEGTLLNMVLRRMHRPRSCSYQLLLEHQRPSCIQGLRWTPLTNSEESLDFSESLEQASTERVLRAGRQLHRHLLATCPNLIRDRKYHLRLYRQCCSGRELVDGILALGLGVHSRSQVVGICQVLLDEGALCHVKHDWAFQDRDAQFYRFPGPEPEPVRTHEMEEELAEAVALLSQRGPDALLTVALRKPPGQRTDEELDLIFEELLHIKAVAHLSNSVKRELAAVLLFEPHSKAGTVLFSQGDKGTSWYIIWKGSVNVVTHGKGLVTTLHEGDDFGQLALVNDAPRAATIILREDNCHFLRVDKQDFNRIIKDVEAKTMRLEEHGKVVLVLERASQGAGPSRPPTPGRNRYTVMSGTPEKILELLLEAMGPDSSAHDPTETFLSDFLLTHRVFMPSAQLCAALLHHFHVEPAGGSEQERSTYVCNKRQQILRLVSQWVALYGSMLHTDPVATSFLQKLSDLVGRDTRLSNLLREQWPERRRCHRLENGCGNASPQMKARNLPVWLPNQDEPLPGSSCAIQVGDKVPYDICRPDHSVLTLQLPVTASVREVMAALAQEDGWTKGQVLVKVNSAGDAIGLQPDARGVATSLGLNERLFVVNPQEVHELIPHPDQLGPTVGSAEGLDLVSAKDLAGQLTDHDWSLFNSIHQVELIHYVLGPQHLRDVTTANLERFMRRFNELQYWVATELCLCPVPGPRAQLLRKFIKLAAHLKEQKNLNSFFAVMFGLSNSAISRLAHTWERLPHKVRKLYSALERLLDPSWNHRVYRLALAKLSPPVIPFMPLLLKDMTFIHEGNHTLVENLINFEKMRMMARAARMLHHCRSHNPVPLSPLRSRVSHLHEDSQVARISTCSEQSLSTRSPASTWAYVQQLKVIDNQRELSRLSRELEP
How it was run: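 Released BODIPY-GDP fluoresces less than Rap1-bound BODIPY-GDP; the signal is followed at 480/540 nm at 5-min intervals over 30 min, after 5 min at room temperature. Reactions contain 100 nM EPAC1, 250 nM RAP1B-BODIPY-GDP and 50 uM GDP; results are normalized to ATA and DMSO.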

[14] = target: Rap guanine nucleotide exchange factor 3 (Homo sapiens) (UniProt O95398); assay: Confirmatory qHTS for agonist of cAMP-regulated guanine nucleotide exchange factor 3 (EPAC1) (AID 1645881); conditions: EPAC1 Rap1B BODIPY-GDP exchange fluorescence; series mostly up to 154 µM;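 note: EPAC1 catalysed release of BODIPY-GDP from Rap1B seen as fluorescence loss; 100% = effect of cAMP agonist control; nearly all actives have a fitted effect of over 75% in size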
[15] = target: Rap guanine nucleotide exchange factor 4 (Homo sapiens) (UniProt Q8WZA2); assay: Confirmatory qHTS for agonist of cAMP-regulated guanine nucleotide exchange factor 4 (EPAC2) (AID 1645884); conditions: EPAC2 GEF activity, Rap1B-BODIPY-GDP fluorescence; series mostly up to 154 µM;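 note: nucleotide exchange releases bodipy-GDP from Rap1 and this lowers its fluorescence; % is set by controls: 0 for no effect and ±100 for the full control effect; nearly all actives have a fitted effect of over 65% in size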
[16] = target: Rap guanine nucleotide exchange factor 4 (Homo sapiens) (UniProt Q8WZA2); assay: Confirmatory qHTS for antagonist of cAMP-regulated guanine nucleotide exchange factor 4 (EPAC2) (AID 1645885); conditions: EPAC2 Rap1B-BODIPY-GDP exchange fluorescence, biochemical; series mostly up to 114 µM; note: % is set by controls: 0 for no effect and ±100 for the full control effect; nearly all actives have a fitted effect of over 25% in size
[17] = target: Ubiquitin carboxyl-terminal hydrolase 1 (Homo sapiens) (UniProt O94782); assay: Inhibitors of USP1/UAF1: Pilot qHTS (AID 504865); conditions: purified USP1/UAF1, Ub-rhodamine cleavage fluorescence; series mostly up to 54.9 µM; note: nearly all actives have a fitted effect of over 35% in size; note: potency is the fitted concentration of half-maximal effect
How it was run: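 USP1/UAF1 complex (1nM) preincubated with compound 15 min at room temperature, then Ub-Rho substrate (150nM final) added. Fluorescence read kinetically at 480/540 nm, 6 reads every 60 seconds. Buffer: 50mM HEPES pH 7.8, 0.5mM EDTA, 0.1 mg/ml BSA, 1mM TCEP, 0.01% Tween-20.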

[18] = target: Dual specificity protein kinase CLK4 (Homo sapiens) (UniProt Q9HAZ1); assay: qHTS Assay for Inhibitors of CDC-like Kinase 4 (Kinase-Glo Assay) (AID 1770); conditions: recombinant Clk4, Kinase-Glo ATP depletion luminescence; series mostly up to 66.7 µM; note: nearly all actives have a fitted effect of over 65% in size; note: potency is the fitted concentration of half-maximal effect
Chain of Dual specificity protein kinase CLK4 (Homo sapiens) (Q9HAZ1 whole entry, looked up): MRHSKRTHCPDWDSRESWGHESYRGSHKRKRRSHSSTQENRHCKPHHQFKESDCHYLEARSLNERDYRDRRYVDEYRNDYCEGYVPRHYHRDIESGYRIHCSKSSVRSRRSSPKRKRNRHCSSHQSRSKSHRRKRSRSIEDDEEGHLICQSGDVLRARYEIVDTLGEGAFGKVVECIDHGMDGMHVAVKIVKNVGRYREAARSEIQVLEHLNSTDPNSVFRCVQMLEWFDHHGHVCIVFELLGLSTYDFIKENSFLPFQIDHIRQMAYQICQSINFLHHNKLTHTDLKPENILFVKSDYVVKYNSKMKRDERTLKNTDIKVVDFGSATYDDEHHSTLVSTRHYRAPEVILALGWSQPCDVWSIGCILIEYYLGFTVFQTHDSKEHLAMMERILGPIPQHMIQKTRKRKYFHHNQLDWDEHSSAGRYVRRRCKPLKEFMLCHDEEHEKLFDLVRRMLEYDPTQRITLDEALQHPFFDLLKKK
How it was run: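 Recombinant human Clk4 (25 nM) phosphorylated RS repeat peptide (100 uM) with 1 uM ATP in Tris pH 7.5/MgCl2/EGTA/DTT/Triton buffer for 4.5 h at room temperature. Residual ATP was quantified by Kinase-Glo luciferase luminescence.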

[19] = target: Dual specificity protein kinase CLK4 (Homo sapiens) (UniProt Q9HAZ1); assay: qHTS Assay for Inhibitors of CDC-like Kinase 4 (ADP-FP Assay) (AID 1795); conditions: Transcreener ADP fluorescence polarization; series mostly up to 50 µM; note: % is set by controls: 0 for no effect and ±100 for the full control effect; nearly all actives have a fitted effect of over 60% in size
How it was run: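 Recombinant human Clk4 (6.25 nM) phosphorylated RS repeat peptide (100 uM) with 1 uM ATP in Tris pH 7.5/MgCl2/EGTA/DTT/Triton buffer for one hour. ADP was quantified by Transcreener competitive fluorescence polarization against an ADP calibration curve.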

[20] = target: Dual specificity protein kinase CLK4 (Homo sapiens) (UniProt Q9HAZ1); assay: qHTS Assay for Inhibitors of CDC-like Kinase 4 (ADP-Glo Assay) (AID 1771); conditions: recombinant CLK4, ADP-Glo luminescence; series mostly up to 80 µM; note: potency is the fitted concentration of half-maximal effect; nearly all actives have a fitted effect of over 70% in size
How it was run: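 ADP production was read by ADP-Glo luminescence after residual ATP depletion, following 1 h room-temperature reaction of 25 nM Clk4, 1 uM ATP and 100 uM RS peptide with MgCl2, EGTA, DTT and Triton X-100.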

[21] = measured here: cell count channel max response
[22] = measured here: lipid channel max response

CS(=O)(=O)Nc1cccc(-c2ccc3ncnc(Nc4ccc(F)cc4)c3c2)c1
-14.7%: max response [7, 22]
-27.4%: max response [7, 21]
inactive: activity, negative = inhibition [2] 4.21% | Potency [3] > 46 µM | Potency [4] > 46 µM | Potency [5] | Potency [6] | activity change, negative = inhibition [7] 2.96% | outcome [8]
active: Potency [1] 0.794 µM

O=c1c(-c2ccc(Cl)cc2)nc2cncnc2n1Cc1ccccc1Cl
inactive: Potency [9] > 11.4 µM | activity change, negative = inhibition [10] 8.01% | activity change, negative = inhibition [11] -29.5% | activity, negative = inhibition [2] 13% | Potency [3] > 9.22 µM | Potency [4] > 46 µM | Potency [5] | Potency [12] | Potency [6] | outcome [8] | Potency [13] | Potency [14] | Potency [15] | Potency [16]
active: Potency [1] 1.26 µM

COc1cc(C)c2c(c1C=O)Oc1c(c(C)c(O)c3c1C(O)OC3=O)OC2=O (centres undefined)
active: Potency [17] 56.2 µM
5.41%: max response [7, 21]
11.3%: max response [7, 22]
inactive: activity change, negative = inhibition [7] 4.32% | outcome [8]

O=C(c1cccc(F)c1)N1CCC2(CCCN(c3cccc(-c4ccccc4)c3)C2)CC1
inactive: Potency [9] > 11.4 µM | activity change, negative = inhibition [10] 11.6% | activity change, negative = inhibition [11] -6.68% | activity, negative = inhibition [2] 7.29% | Potency [4] > 46 µM | Potency [5] | Potency [12] | Potency [6] | outcome [8] | Potency [13] | Potency [14] | Potency [15] | Potency [16]

COc1ccc(CNc2cc(-c3ccccc3C)ncn2)c(OC)c1
inactive: Potency [9] > 11.4 µM | activity change, negative = inhibition [11] -16.6% | activity, negative = inhibition [2] -12.7% | Potency [3] > 46 µM | Potency [4] > 46 µM | Potency [5] | Potency [18] | Potency [19] | outcome [8] | Potency [13] | Potency [14] | Potency [15] | Potency [16]

COc1ccc(CNc2ncnc3ccc(-c4c(C)noc4C)cc23)c(OC)c1
inactive: Potency [9] > 11.4 µM | Potency [3] > 46 µM | Potency [4] > 46 µM | Potency [5] | Potency [6] | Potency [19] | Potency [17] | outcome [8] | Potency [13] | Potency [14] | Potency [15] | Potency [16]
active: Potency [1] 15.8 µM | Potency [18] 10 µM | Potency [20] 15.8 µM

CN(C)c1ncc2nc(-c3cc(F)cc(F)c3)c(=O)n(Cc3cccs3)c2n1
active: Potency [1] 1.58 µM | activity change, negative = inhibition [11] 110% [activator] | activity, negative = inhibition [2] 190% [activator]
inactive: Potency [9] > 11.4 µM | Potency [3] > 9.22 µM | Potency [4] > 46 µM | Potency [12] | Potency [6] | outcome [8] | Potency [13] | Potency [14] | Potency [15] | Potency [16]
